In PubChem BioAssay (NCI):
About 83,000 compounds went through this panel and 20% of them were active in at least one assay; those are over-represented in the sample as a whole.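 Growth was measured after 48 h exposure to one concentration of compound in 96-well plates. Values under 10 count as active.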 Active and inactive are the calls of the source.

Legend:
Assay in all cases: NCI-60 one-dose screen, 48 h (100 = growth as untreated, 0 = no growth, -100 = all killed)
Conditions in all cases: 10 µM
SR leukemia = system: SR leukemia
RPMI-8226 leukemia = system: RPMI-8226 leukemia
OVCAR-8 ovarian = system: OVCAR-8 ovarian
OVCAR-5 ovarian = system: OVCAR-5 ovarian
OVCAR-4 ovarian = system: OVCAR-4 ovarian
SK-OV-3 ovarian = system: SK-OV-3 ovarian
IGROV1 ovarian = system: IGROV1 ovarian
OVCAR-3 ovarian = system: OVCAR-3 ovarian
HS 578T breast = system: HS 578T breast
NCI/ADR-RES ovarian = system: NCI/ADR-RES ovarian
T-47D breast = system: T-47D breast
BT-549 breast = system: BT-549 breast
MDA-MB-435 melanoma = system: MDA-MB-435 melanoma
SW-620 colon = system: SW-620 colon
MCF7 breast = system: MCF7 breast
HCT-116 colon = system: HCT-116 colon
HCC-2998 colon = system: HCC-2998 colon
KM12 colon = system: KM12 colon

Measured: growth

C=CCn1c(C)nc2cc(Nc3nc(Nc4ccc5nc(C)n(CC=C)c5c4)c4ccccc4n3)ccc21
active: SR leukemia -44.2% | RPMI-8226 leukemia -24% | OVCAR-8 ovarian -40.9% | OVCAR-5 ovarian -92.5% | OVCAR-4 ovarian -100% | SK-OV-3 ovarian -95.7% | IGROV1 ovarian -93.8% | OVCAR-3 ovarian -99.8% | HS 578T breast -48.1% | NCI/ADR-RES ovarian -23.7% | T-47D breast -60.3% | BT-549 breast -84% | MDA-MB-435 melanoma -76% | SW-620 colon -76.2% | MCF7 breast -89.3% | HCT-116 colon -96.5% | HCC-2998 colon -96.1% | KM12 colon -93.2%

CCOc1ccc2c(c1)CC[C@@H]1[C@@H]2CC[C@]2(C)[C@@H](O)[C@@H](O)C[C@@H]12
inactive: SR leukemia 88.5% | RPMI-8226 leukemia 92.9% | OVCAR-8 ovarian 95.1% | OVCAR-5 ovarian 95.7% | OVCAR-4 ovarian 90.2% | SK-OV-3 ovarian 113% | IGROV1 ovarian 106% | OVCAR-3 ovarian 118% | HS 578T breast 113% | NCI/ADR-RES ovarian 107% | T-47D breast 93.8% | BT-549 breast 119% | MDA-MB-435 melanoma 90.2% | SW-620 colon 95.9% | MCF7 breast 111% | HCT-116 colon 104% | HCC-2998 colon 108% | KM12 colon 106%

CC(=O)Oc1ccc(C2=Cc3ccc(OC(C)=O)cc3OC2C)cc1 (stereo not drawn)
active: SR leukemia 8.85%
inactive: RPMI-8226 leukemia 19.5% | OVCAR-8 ovarian 60.9% | OVCAR-5 ovarian 122% | OVCAR-4 ovarian 79.4% | SK-OV-3 ovarian 81% | IGROV1 ovarian 55.8% | OVCAR-3 ovarian 33.1% | HS 578T breast 42.8% | NCI/ADR-RES ovarian 25% | T-47D breast 88.5% | BT-549 breast 42.9% | MDA-MB-435 melanoma 25.2% | SW-620 colon 47% | MCF7 breast 49.1% | HCT-116 colon 38.3% | HCC-2998 colon 78.2% | KM12 colon 39%

Cc1nn2c(/C=C3/C(=O)Nc4ccc(Cl)cc43)c(-c3ccccc3)nc2s1
inactive: RPMI-8226 leukemia 23.7% | OVCAR-8 ovarian 14.6% | OVCAR-5 ovarian 73.6% | NCI/ADR-RES ovarian 38.3% | BT-549 breast 48.8% | MDA-MB-435 melanoma 44.4% | SW-620 colon 44.2% | MCF7 breast 38.5% | HCC-2998 colon 102% | KM12 colon 59.1%
active: SR leukemia -12.7% | OVCAR-4 ovarian -52.3% | SK-OV-3 ovarian -0.11% | IGROV1 ovarian 3.8% | OVCAR-3 ovarian 9.92% | HS 578T breast -6.37% | T-47D breast -1.58% | HCT-116 colon 7.12%

COc1ccc(-n2nnc3c(sc4ccccc43)c2=O)cc1
inactive: SR leukemia 51.1% | RPMI-8226 leukemia 72% | OVCAR-8 ovarian 29.1% | OVCAR-5 ovarian 80.2% | OVCAR-3 ovarian 24% | HS 578T breast 21.4% | NCI/ADR-RES ovarian 52.9% | T-47D breast 35.5% | BT-549 breast 102% | MDA-MB-435 melanoma 69% | SW-620 colon 83.9% | MCF7 breast 80.4% | HCC-2998 colon 74.9% | KM12 colon 70.2%
active: OVCAR-4 ovarian -46.9% | SK-OV-3 ovarian -15.6% | IGROV1 ovarian -0.829% | HCT-116 colon 5.85%

COc1cc(C(c2c[nH]c3ccccc23)N2CCCC2)ccc1OCc1ccccc1 (stereo not drawn)
active: BT-549 breast -2.45%
inactive: SR leukemia 34.9% | RPMI-8226 leukemia 32.3% | OVCAR-8 ovarian 80.4% | OVCAR-5 ovarian 97.1% | OVCAR-4 ovarian 91.8% | SK-OV-3 ovarian 89.5% | IGROV1 ovarian 48.1% | OVCAR-3 ovarian 75.5% | HS 578T breast 57.2% | NCI/ADR-RES ovarian 76.5% | T-47D breast 81.5% | MDA-MB-435 melanoma 96.8% | SW-620 colon 98.9% | MCF7 breast 83.4% | HCT-116 colon 69% | HCC-2998 colon 96.2% | KM12 colon 92.2%

COc1cccc(C(=O)N(c2ccc(F)c(F)c2)C(C(=O)NC(C)(C)C)c2cc3c(C)cc(C)cc3nc2Cl)c1 (stereo not drawn)
inactive: SR leukemia 67.6% | RPMI-8226 leukemia 42.9% | OVCAR-8 ovarian 84.1% | OVCAR-5 ovarian 86.5% | OVCAR-4 ovarian 48.7% | SK-OV-3 ovarian 75.5% | IGROV1 ovarian 77.2% | OVCAR-3 ovarian 60.3% | HS 578T breast 79.8% | NCI/ADR-RES ovarian 73.2% | T-47D breast 46.6% | BT-549 breast 90.7% | MDA-MB-435 melanoma 63.2% | SW-620 colon 78.6% | MCF7 breast 45.6% | HCT-116 colon 34.8% | HCC-2998 colon 88.3% | KM12 colon 60.2%

Cc1ccc(S(=O)(=O)Oc2ccccc2-c2ccccc2)cc1
active: SR leukemia 8.73% | OVCAR-3 ovarian -28.1% | HS 578T breast -21.5% | NCI/ADR-RES ovarian -7.58% | MDA-MB-435 melanoma -41.5%
inactive: RPMI-8226 leukemia 34.4% | OVCAR-8 ovarian 41.6% | OVCAR-5 ovarian 63.6% | OVCAR-4 ovarian 60.7% | SK-OV-3 ovarian 23% | IGROV1 ovarian 35.6% | T-47D breast 37.1% | BT-549 breast 44.3% | SW-620 colon 20.8% | MCF7 breast 15.9% | HCT-116 colon 14.6% | KM12 colon 15.6%

Cc1ccc2c3c(cccc13)-c1ccccc1C2=O
inactive: SR leukemia 94.1% | RPMI-8226 leukemia 97.8% | OVCAR-8 ovarian 94.2% | OVCAR-5 ovarian 113% | OVCAR-4 ovarian 105% | SK-OV-3 ovarian 92.1% | IGROV1 ovarian 94% | OVCAR-3 ovarian 108% | HS 578T breast 94% | NCI/ADR-RES ovarian 99% | T-47D breast 84.9% | BT-549 breast 106% | MDA-MB-435 melanoma 98.9% | SW-620 colon 93% | MCF7 breast 96.6% | HCT-116 colon 86.4% | KM12 colon 54.4%

COc1ccc(/C(CS(=O)(=O)c2ccccc2)=N\O)cc1
inactive: SR leukemia 87% | RPMI-8226 leukemia 101% | OVCAR-8 ovarian 103% | OVCAR-5 ovarian 104% | OVCAR-4 ovarian 99.4% | SK-OV-3 ovarian 112% | IGROV1 ovarian 109% | OVCAR-3 ovarian 125% | HS 578T breast 104% | NCI/ADR-RES ovarian 115% | T-47D breast 93.4% | BT-549 breast 102% | MDA-MB-435 melanoma 94.1% | SW-620 colon 111% | MCF7 breast 94.6% | HCT-116 colon 125% | KM12 colon 123%

CC(=O)OC1Oc2ccccc2-c2oc(=O)c(-c3cc(=O)oc4cc(O)ccc34)cc21 (stereo not drawn)
inactive: RPMI-8226 leukemia 46.7% | OVCAR-8 ovarian 89.1% | OVCAR-5 ovarian 75.8% | OVCAR-4 ovarian 77.2% | SK-OV-3 ovarian 83.3% | IGROV1 ovarian 49.4% | OVCAR-3 ovarian 63.8% | HS 578T breast 59.5% | NCI/ADR-RES ovarian 75.5% | BT-549 breast 61.4% | MDA-MB-435 melanoma 86.8% | SW-620 colon 92.2% | MCF7 breast 85.5% | HCT-116 colon 87.3% | KM12 colon 89.2%
active: SR leukemia 3.66% | T-47D breast -17.5%

CC1(C)CC(=O)c2c(nc3ccc(Cl)cc3c2-c2ccccc2)C1
inactive: SR leukemia 69.5% | RPMI-8226 leukemia 27.5% | OVCAR-8 ovarian 94.6% | OVCAR-5 ovarian 89.9% | OVCAR-4 ovarian 98.8% | SK-OV-3 ovarian 94.3% | IGROV1 ovarian 75.5% | OVCAR-3 ovarian 108% | HS 578T breast 158% | NCI/ADR-RES ovarian 81.9% | T-47D breast 85.7% | BT-549 breast 85.8% | MDA-MB-435 melanoma 84.5% | SW-620 colon 159% | MCF7 breast 86.3% | HCT-116 colon 91% | KM12 colon 94%

CC1(CO)CCCC12OCCO2 (stereo not drawn)
inactive: SR leukemia 93.3% | RPMI-8226 leukemia 100% | OVCAR-8 ovarian 106% | OVCAR-5 ovarian 97.3% | OVCAR-4 ovarian 111% | SK-OV-3 ovarian 111% | IGROV1 ovarian 104% | OVCAR-3 ovarian 108% | HS 578T breast 119% | NCI/ADR-RES ovarian 113% | T-47D breast 111% | BT-549 breast 99.9% | MDA-MB-435 melanoma 92.8% | SW-620 colon 108% | MCF7 breast 95.2% | HCT-116 colon 105% | KM12 colon 112%

CCCC(C)c1ccc(OCCCCCCN2CCNCC2)cc1 (stereo not drawn)
inactive: OVCAR-8 ovarian 36.8% | OVCAR-5 ovarian 80.8% | OVCAR-4 ovarian 62.2% | SK-OV-3 ovarian 87% | IGROV1 ovarian 64.7% | OVCAR-3 ovarian 62.6% | HS 578T breast 68.1% | NCI/ADR-RES ovarian 54.3% | BT-549 breast 76.5% | MDA-MB-435 melanoma 28.9% | KM12 colon 15.1%
active: SR leukemia -24.7% | RPMI-8226 leukemia -9.35% | T-47D breast -12.7% | SW-620 colon -16.6% | MCF7 breast -23.2% | HCT-116 colon -6%

O=C(COc1ccc(Cl)cc1Cl)Oc1coc(CSc2nc3ccccc3s2)cc1=O
inactive: SR leukemia 98.6% | RPMI-8226 leukemia 87% | OVCAR-8 ovarian 21.3% | OVCAR-5 ovarian 116% | OVCAR-4 ovarian 99.1% | SK-OV-3 ovarian 102% | IGROV1 ovarian 64.3% | OVCAR-3 ovarian 114% | NCI/ADR-RES ovarian 104% | T-47D breast 101% | BT-549 breast 108% | MDA-MB-435 melanoma 114% | SW-620 colon 20.7% | MCF7 breast 102% | HCT-116 colon 105% | KM12 colon 110%
active: HS 578T breast -1.61%

CCCCCCCCCCCC(c1ccccc1)N(C)C (stereo not drawn)
inactive: SR leukemia 77% | RPMI-8226 leukemia 83.5% | OVCAR-8 ovarian 97.7% | OVCAR-5 ovarian 99.2% | OVCAR-4 ovarian 84.7% | SK-OV-3 ovarian 108% | IGROV1 ovarian 96.1% | OVCAR-3 ovarian 106% | HS 578T breast 93.3% | NCI/ADR-RES ovarian 96.1% | T-47D breast 99.7% | BT-549 breast 101% | MDA-MB-435 melanoma 102% | SW-620 colon 95.4% | MCF7 breast 91.3% | HCT-116 colon 94.4% | KM12 colon 104%

CCOCC[P+](c1ccccc1)(c1ccccc1)c1ccccc1
inactive: SR leukemia 21.4% | OVCAR-8 ovarian 46.5% | OVCAR-5 ovarian 76.2% | OVCAR-4 ovarian 36.4% | SK-OV-3 ovarian 60.3% | IGROV1 ovarian 46.9% | OVCAR-3 ovarian 33.8% | HS 578T breast 79.1% | NCI/ADR-RES ovarian 100% | T-47D breast 18% | BT-549 breast 36.9% | MDA-MB-435 melanoma 28.8% | SW-620 colon 60% | MCF7 breast 31.1% | HCT-116 colon 38.1% | KM12 colon 25.8%
active: RPMI-8226 leukemia 1.2%

COc1ccc(CSc2nc3cc(OC)c(OC)cc3c(=O)n2-c2ccc(OC)cc2OC)cc1
inactive: SR leukemia 59.5% | RPMI-8226 leukemia 63.7% | OVCAR-8 ovarian 89.2% | OVCAR-5 ovarian 102% | OVCAR-4 ovarian 83.2% | SK-OV-3 ovarian 114% | IGROV1 ovarian 86.1% | OVCAR-3 ovarian 92.1% | HS 578T breast 86.7% | NCI/ADR-RES ovarian 79.5% | T-47D breast 75.6% | BT-549 breast 93.9% | MDA-MB-435 melanoma 62% | SW-620 colon 90.3% | MCF7 breast 83.1% | HCT-116 colon 62.9% | KM12 colon 78.1%
